Screening data: PubChem BioAssay, National Center for Advancing Translational Sciences (NCATS)
HEK293 tox = cytotoxic in the GLP-1 receptor inverse agonist counter-screen. HEK293 cAMP-luciferase reporter cells, luminescence, 24 h. 410,000 compounds, 0.13% hits. Potency, µM (doses to about 38.3 µM), without a hit: top-dose activity change, negative = inhibition, actives largely listed as inhibitors;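 note: loss of luciferase light is scored as toxicity; % is set by controls: 0 for no effect and ±100 for the full control effect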
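Step one: seed cells (200 cells/uL, DMEM with 10% Nu serum, 1% pen-strep). Step two: 12-hour incubation at 37 deg C. Step three: pin 23 nL compound, incubate 24 hr. Step four: add luciferase reagent, read luminescence 12 min later.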
BRCA1 expr act = increases BRCA1 expression. MCF7-BRCA1-FFLuc reporter, luminescence, 48 h; response scale: scaled: vehicle 0%, 10 µM genistein 100%. Potency, µM (series often up to 46.1 µM), without a hit: top-dose activation, hits mostly activators. 380,000 compounds, 1.1% hits; note: nearly all actives have a fitted effect of over 80% in size
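Luminescence from a BRCA1-driven firefly luciferase in MCF7 cells was read after 48 h compound exposure at 37 C. Data normalized against DMSO and a 10microM genistein activation control, then curve-fitted across the titration.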
GLP-1R agonist = GLP-1 receptor (human) agonism | 380,000 compounds, 0.007% hits | HEK293 GLP-1R CRE-luciferase, luminescence, 4-6 h; cells express a hypersensitive GLP-1R form | P43220 | Potency, µM (titrated, usually from 45.6 µM), for inactives: at the top dose activation, actives largely listed as activators; note: % of control where 0% means no effect
Target sequence (P43220 whole entry, looked up): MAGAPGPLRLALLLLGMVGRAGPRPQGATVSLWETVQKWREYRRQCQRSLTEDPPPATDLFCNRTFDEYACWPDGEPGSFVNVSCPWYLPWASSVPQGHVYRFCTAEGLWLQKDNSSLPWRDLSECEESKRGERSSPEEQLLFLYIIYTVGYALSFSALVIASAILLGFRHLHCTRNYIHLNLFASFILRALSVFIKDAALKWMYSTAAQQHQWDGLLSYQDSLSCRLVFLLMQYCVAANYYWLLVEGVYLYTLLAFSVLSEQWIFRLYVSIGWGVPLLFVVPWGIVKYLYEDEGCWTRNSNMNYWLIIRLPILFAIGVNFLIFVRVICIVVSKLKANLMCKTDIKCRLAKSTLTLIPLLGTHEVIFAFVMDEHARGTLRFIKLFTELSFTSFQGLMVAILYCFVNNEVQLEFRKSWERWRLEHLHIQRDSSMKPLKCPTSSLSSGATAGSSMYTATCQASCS
GLP-1R inv ag = acts as inverse agonist at human GLP-1 receptor; P43220; HEK293 GLP-1R CRE-luciferase, luminescence, 24 h; GLP-1R form is constitutively active; Potency, µM (series often up to 38.3 µM), for the others: at the top dose activity change, negative = inhibition, hits mostly inhibitors; 410,000 compounds, 1.6% hits; note: % is set by controls: 0 for no effect and ±100 for the full control effect; nearly all actives have a fitted effect of over 55% in size
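HEK293 cells stably co-expressing a cAMP-responsive luciferase reporter and constitutively active GLP-1R were seeded, incubated 12 h, then exposed to compounds for 24 h at 37 C. Luminescence was read 12 min after detection reagent; inverse agonists lower signal.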
Starred values were filed as active, the others as inactive; ? = inconclusive; / = no result given. An excerpt weighted towards active compounds, which were near 2.6% of everything screened. Calls come from the whole dose curve; as a rule, active = well fitted curve in the direction sought with a large enough effect; inconclusive = small, poorly fitted or top-dose-only effect, or another doubt; inactive = no such curve, though single readings can be large; an effect the other way counts as inactive or inconclusive. Potency is the fitted concentration of half-maximal effect.

SMILES	HEK293 tox	BRCA1 expr act	GLP-1R agonist	GLP-1R inv ag
O=[N+]([O-])c1ccc(COc2ccc(CN3CCCCC3)cc2)cc1	-24%	7.9µM*	-2%	?
O=C(CN1C(=O)CSc2ccc(S(=O)(=O)N3CCCCC3)cc21)NCc1ccccc1Cl	-18%	-34%	-4%	2.5µM*
COc1ccc(C(=O)COC(=O)c2cc(=O)[nH]c3ccccc23)c(OC)c1	5%	13µM*	-4%	18%
Cc1ccc(C(CC(=O)NCCCN(C)C)c2ccc(OC(C)C)cc2)cc1 (centres undefined)	-17%	-3%	8%	11µM*
Cc1ccc(C)c(OCC(=O)Nc2ccc(S(=O)(=O)Nc3onc(C)c3C)cc2)c1C	-18%	7%	-6%	?
Cc1ccc2cc3cc(C(=O)N4CCN(c5ccc(Cl)cc5)CC4)oc3nc2c1	-1%	14%	0%	6%
O=C(O)C(=O)Nc1nc(-c2ccc3c(c2)OCCO3)cs1	0%	49%	6%	8%
CC1CN(c2ccc([N+](=O)[O-])c(NCCOc3ccccc3)c2)CC(C)N1 (centres undefined)	?	9%	15%	?
CCN(CC)CCNC(=O)c1c(O)c2cccc3c2n(c1=O)CCC3	?	-65%	0%	4.5µM*
O=C(NCc1ccccc1Cl)c1ccc(CSCc2cccc(F)c2)o1	2%	/	/	?
O=C(CO)[C@@H](O)C(O)[C@@H](O)CO (some centres undefined)	/	/	5%	/
COc1ccc(-c2oc3ncn4nc(COc5ccc(Cl)cc5)nc4c3c2-c2ccc(OC)cc2)cc1	7%	/	/	3%
O=C(O)CSc1nc2ccc(C(=O)c3ccccc3)cc2[nH]1	-2%	-2%	-2%	2%
CC1=NN(C(=O)c2ccccc2Cl)C(O)(c2ccccc2)C1 (centres undefined)	-14%	5%	0%	?
COc1ccc(CCNC(=O)CCC(=O)N2CC(C)Oc3ccccc32)cc1OC (centres undefined)	0%	12%	9%	4%
CCOC(=O)C(C(=O)OCC)C1N=C(N)N=C2Oc3ccccc3N21 (centres undefined)	0%	13µM*	5%	34%
CCc1cccc(C)c1NC(=O)Cn1c(=O)cc(C)c2c(C)nn(-c3cccc(F)c3)c21	2%	/	/	4%
Cn1cc(CNCc2ccccc2OCC(O)CN2CCc3ccccc3C2)cn1 (centres undefined)	?	-18%	-2%	8.9µM*
CCOc1ccc(N/C(C)=C\C(=O)c2ccc3c(c2)OCCO3)cc1	-8%	13µM*	10%	?
COc1ccc(CNC(=O)CN2CCN(C(c3ccccc3)c3ccccc3)CC2)cc1	-14%	-30%	17%	13µM*
CCn1c(=O)c(C(=O)NCCN2CCCCC2)c(O)c2ccccc21	?	1%	3%	2.8µM*
CCCS(=O)(=O)NC(=O)C1(C)CCCN(C(=O)c2cc(C)n(C(C)(C)C)n2)C1 (centres undefined)	-9%	6%	-2%	10%
CCCC1=Nc2cc(C(=O)NCC(C)c3ccccc3)ccc2Sc2ccccc21 (centres undefined)	?	-41%	-2%	3.2µM*
C/C(=N\NC(=O)c1csc(C)c1C)c1ccco1	-4%	-2%	-8%	0%
O=C(Nc1ccc(Cl)cc1)C1=Cc2cc(Cl)ccc2OC1	3%	-28%	-6%	0%
SMILES	HEK293 tox	BRCA1 expr act	GLP-1R agonist	GLP-1R inv ag
C=C(CCO)C1=CCN(S(=O)(=O)C(C)(C)C)[C@H]1CCO	-9%	-7%	-5%	9%
CN(C)S(=O)(=O)c1cccc(COc2cccnc2[N+](=O)[O-])c1	10%	-20%	15%	14%
COc1ccc(-n2ccn(CC(=O)Nc3ccc(C)cc3C)c(=O)c2=O)cc1	1%	/	/	7%
Cc1onc(-c2ccccc2Cl)c1C(=O)NC(=S)Nc1ccc(C(C)(C)C)cc1	?	-43%	-4%	-73%
COc1ccc2c(CNCc3cccs3)c(C(=O)O)n(Cc3ccccc3C)c2c1	-9%	/	/	-5%
C=CCN(C)CC/C=C1\c2ccccc2CSc2ccccc21	?	-37%	0%	?
COc1cc(OC)c(/C=C/c2ccc3ccccc3[n+]2C)c(OC)c1	/	-70%	/	/
CSc1ccccc1OCc1cc(C(=O)N2CCN(C)C(c3ccccc3)C2)no1 (centres undefined)	12%	8%	12%	-4%
Clc1ccc(-c2cc(CSc3ccccc3)on2)cc1	19%	3.5µM*	11%	-8%
O=S(=O)(Nc1ccc2oc3c(c2c1)CCCC3)c1cc(Cl)ccc1Cl	2%	/	/	11µM*
Oc1ccccc1-c1cc(-c2ccco2)[nH]n1	-8%	9%	-9%	-18%
Cc1cc(C)cc(NC(=O)c2cc(S(=O)(=O)NCCC3=CCCCC3)ccc2F)c1	-7%	/	/	?
COC(=O)c1scc(-c2ccc(C)cc2)c1S(=O)(=O)Nc1cc(C)c(Cl)cc1OC	-1%	/	/	10µM*
CC1(C)CC2CC(C)(CN2S(=O)(=O)c2cccc(C(=O)O)c2)C1 (centres undefined)	1%	0%	-6%	-8%
CN(Cc1nc(-c2cnccn2)no1)Cc1cccc2ccccc12	3%	10%	3%	-14%
O=c1/c(=C\c2cccnc2)sc2nc3ccccc3n12	2%	13µM*	0%	15%
COc1ccc(OCc2cc(C(=O)N(C)Cc3cc(C)no3)no2)c(Cl)c1	3%	4µM*	10%	?
C(=N\N1CCN(c2ccccn2)CC1)/c1cccc2ccccc12	8%	5%	12%	?
CC(C)NC1=C(Cl)C(=O)c2ccccc2C1=O	5.6µM*	-75%	11%	0%
CC[C@@H](C)C(N)C(=O)O (some centres undefined)	/	/	0%	/
CC(C)(C)S(=O)(=O)N1C[C@H]2CC/C=C\C/C=C\2[C@@H]1CCO	2%	5%	-5%	2.8µM*
O=[N+]([O-])c1cc(C(F)(F)F)ccc1Sc1ccc2ccccc2n1	3%	-4%	1%	10µM*
CC1=C(C(=O)OCc2ccc(C)cc2)C(c2cccc(F)c2F)CC(=O)N1 (centres undefined)	0%	-5%	-1%	-23%
CC(=O)Oc1ccc2occ(C(=O)c3ccccc3)c2c1	-4%	7.1µM*	12%	?
CN(C)CCNc1nc2sc3c(c2c(=O)n1Cc1ccccc1)CCCCC3	?	-42%	11%	1.1µM*
